Screening data from PubChem BioAssay.
This is a sample that favours compounds with a hit; in the whole collection about 2.4% have one here.
D2 PAM-1: positive allosteric modulators of human D2 dopamine receptor; P14416; DiscoveRx D2 beta-arrestin cells, luminescence, 90 min; 100% = 57 uM dopamine signal; potentiation, % (concentration not given with the values); 360,000 compounds, 0.23% hits; AID 624464; in the data active means potentiation above about 50%; inconclusive means mostly about 30% to 49%
Target sequence (P14416 whole entry, looked up): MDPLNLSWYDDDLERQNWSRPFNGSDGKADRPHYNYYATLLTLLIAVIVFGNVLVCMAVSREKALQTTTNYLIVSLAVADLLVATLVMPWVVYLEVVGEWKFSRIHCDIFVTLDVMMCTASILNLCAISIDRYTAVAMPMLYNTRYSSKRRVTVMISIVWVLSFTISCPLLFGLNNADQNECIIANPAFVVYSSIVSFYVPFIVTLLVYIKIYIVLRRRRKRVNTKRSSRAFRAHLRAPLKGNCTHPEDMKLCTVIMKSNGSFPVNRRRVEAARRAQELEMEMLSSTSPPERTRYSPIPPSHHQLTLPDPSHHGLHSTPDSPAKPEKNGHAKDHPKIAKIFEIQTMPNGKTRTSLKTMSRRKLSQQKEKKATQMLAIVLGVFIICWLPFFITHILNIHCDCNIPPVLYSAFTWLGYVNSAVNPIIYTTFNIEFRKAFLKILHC
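PathHunter beta-arrestin assay in DiscoveRx D2 cells. Compounds were added with an EC20 of dopamine (50 nM final) for 90 min at 37 deg C. Luminescence was read 1 h after detection reagent, with 57 uM dopamine as the EC100 control.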
D2 ag-1: agonists of human D2 dopamine receptor; AID 485358; 340,000 compounds, 0.53% hits; P14416; HEK293 T-REx D2 cells, calcium flux agonist mode; activation, % at 2 µM;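 active means activation over 3 SD above normal in the single-dose calcium agonist read, cut at about 30% in these data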
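Tetracycline-induced HEK293 T-REx cells with force-coupled D2 receptor, plated overnight at 30 C, loaded with no-wash calcium dye. After a 10 s baseline, compound was pin-added and calcium flux read kinetically for 180 s; calcium rises flagged agonists.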
D2 ag-2: human D2 receptor agonism in beta-arrestin assay; AID 624465; activation, % (concentration not given with the values); DiscoveRx PathHunter D2 beta-arrestin, luminescence, 90 min; 100% = 57 uM dopamine signal; 360,000 compounds, 0.084% hits; P14416; in the data active means activation above about 40%; inconclusive means between about 15% and that limit
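DiscoveRx PathHunter D2 beta-arrestin cells (2,100/well) attached overnight, then compound-stimulated 90 min at 37 C in HBSS/10 mM HEPES/0.1% Tween-20 buffer; beta-galactosidase complementation read by luminescence after 1 h at ambient temperature. Dopamine 57 uM final (EC100) as control.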
D2 PAM-2: positively modulates the human D2 dopamine receptor allosterically | P14416 | HEK293 T-REx D2, calcium flux, EC20 dopamine potentiation | potentiation, % at 10 µM | 340,000 compounds, 0.34% hits | AID 485347;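 active means potentiation over 3 SD above the plate norm, cut at about 30% in these data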
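Tetracycline-induced HEK293 T-REx cells force-coupled to calcium signalling expressed D2; compounds were pin-added after a 10 s baseline, read kinetically 180 s, then an EC20 dopamine challenge followed with a further 180 s calcium read.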
D2 antagonist: antagonists of human D2 dopamine receptor | 340,000 compounds, 2% hits | HEK293 TREx D2 cells, calcium flux, dopamine EC80 | P14416 | inhibition, % at 10 µM | AID 485344; in the data active means inhibition above about 30%; inactive means below that, where a call was filed
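In this primary screen, negative modulation is detected by tracking calcium flux after an EC80 dopamine challenge in inducible HEK293 T-REx D2 cells preexposed to test compound for 180 s.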
Numbers stand for hits; n = inactive; u = inconclusive; x = not tested or not shown.

SMILES | D2 PAM-1 | D2 ag-1 | D2 ag-2 | D2 PAM-2 | D2 antagonist
CCOc1cc(Br)cc(C2NC(=O)c3c(sc4c3CCN(C)C4)N2)c1O (stereo unspecified) | x | n | x | n | x
Cc1cc(C)c(N=Cc2c(O)n(-c3nccs3)c(=O)c3ccccc23)c(C)c1 | n | n | n | n | 41
CN1CCN(c2nc(-c3ccccc3)ncc2S(=O)(=O)c2ccccc2)CC1 | n | n | n | n | 54
CCOCC(=O)Nc1nnc(COC)s1 | n | n | n | n | 31.1
CCCCC(Sc1nc(N)c(NC(=O)c2ccc(OCC)cc2)c(=O)[nH]1)C(=O)O (stereo unspecified) | n | n | n | 31 | n
CCCCN1C(=O)/C(=C/C=C2\Oc3ccccc3N2CC)SC1=S | n | 61 | n | n | n
Cc1oc(-c2ccccc2F)nc1CN1CCC(C(=O)NCCc2ccccc2)CC1 | x | n | x | n | x
CC(=O)C1=C(c2ccc(Cl)c(Cl)c2)N(C(C)=O)n2cnnc2S1 | x | n | x | n | x
Cc1cc(C)cc(NC(=O)[C@H](NC(=O)[C@@H]2Cc3ccccc3CN2)c2ccccc2)c1 | n | n | n | n | 40
Cc1ccc(-c2nnc(SCC(=O)NC3CCCC3)nc2-c2ccc(C)cc2)cc1 | x | x | x | n | x
O=C(NCCc1ccccc1)C1CCN(S(=O)(=O)c2cccs2)CC1 | n | n | n | n | n
NC1=C(Cl)C(=O)c2ccccc2C1=O | 51 | x | n | x | x
CCOc1cc(/C=N\Nc2nc(Nc3ccccc3)nc(N3CCOCC3)n2)ccc1OC(=O)c1ccco1 | 64.7 | x | u | x | x
COc1ccc(OCCN2C(=O)NC(C)(c3ccc(C)cc3)C2=O)cc1 (stereo unspecified) | n | n | n | 66 | n
COc1ccc(NC(=O)CN(C)C(=O)CN2C(=O)c3ccc([N+](=O)[O-])cc3C2=O)cc1 | 66 | n | n | n | n
COc1ccccc1-c1noc(CCCC(=O)Nc2cc(C)ccc2C)n1 | x | n | x | n | x
O=C(NC1CCCCC1)c1cccc2c1C(=O)c1ccc(N3CCCC3)cc1S2(=O)=O | n | x | n | x | x
COc1ccc(-[n+]2c(C)cc(/C=C3\Sc4ccccc4N3C)cc2C)cc1 | n | 55 | n | n | 48
COc1cccc(CNc2ccc([N+](=O)[O-])cc2C)c1 | n | n | n | n | n
COc1cc(C2N(c3ccccc3)CCN2c2ccccc2)ccc1OC(C)=O | n | n | n | n | n
COc1ccc(-c2noc(-c3ccc(Cl)cc3[N+](=O)[O-])n2)cc1OC | 89 | n | u | n | n
O=C(CN1CCN(S(=O)(=O)c2ccc(Cl)c(Cl)c2)CC1)N1CCCC1 | n | n | n | n | n
Cn1c(SCc2ccc(F)cc2)nnc1-c1cnccn1 | n | n | n | n | n
O=C(OCn1nnc2ccccc2c1=O)C1CCN(S(=O)(=O)c2cccs2)CC1 | n | n | n | 73.9 | n
CCOC(=O)N1CCN(C(=O)c2ccc(Cn3c(=S)[nH]c4cc(OCC)c(OCC)cc4c3=O)cc2)CC1 | n | n | n | n | n
SMILES | D2 PAM-1 | D2 ag-1 | D2 ag-2 | D2 PAM-2 | D2 antagonist
CCOC(=O)c1ccccc1NC(=O)C1CC(=O)N(C2CCCCC2)C1 (stereo unspecified) | n | n | n | n | 41
CC(C)Cn1cc(-c2cccc3nccn23)cn1 | n | x | n | x | x
O=C(Nc1ccc(Cl)cc1Cl)N1CCN(c2ncccn2)CC1 | n | n | n | n | n
COc1ccc(C)cc1NC(=O)CSc1nc2ccccc2nc1N1CC(C)OC(C)C1 (stereo unspecified) | n | n | n | n | 38
Cc1ccc(NC(=O)CCCCCN2C(=O)c3ccccc3C2=O)nc1 | n | n | n | n | n
Cc1cccc(NC(=S)N2CCCCC2)c1 | n | n | n | n | n
NC1=C(Cl)C(=O)c2ccc(S(N)(=O)=O)cc2C1=O | 58 | x | n | x | x
Cc1ccc(CNC(=O)C2CCN(S(=O)(=O)c3cccc4nonc34)CC2)cc1 | n | n | n | n | n
O=C(CCCCCCN1C(=O)c2ccccc2C1=O)NC1CCCCC1 | n | n | n | n | 32
CCN(CC)S(=O)(=O)c1ccc2c(c1)nc(SCC(=O)NC1CC1)n2-c1ccccc1OC | n | n | n | x | 51
CCc1cccc(C)c1NC(=O)CSc1nc(C)c(C)o1 | n | n | n | n | n
Cc1ccc(C(=O)Nc2c(C)cc(-c3ccccc3)oc2=O)cc1 | n | n | n | n | 30.9
N/C(=N\OC(=O)c1cccs1)c1cccc([N+](=O)[O-])c1 | 69 | n | 42 | n | n
CCOC(=O)C1CCN(C(=O)CN(c2ccc(Cl)c(C(F)(F)F)c2)S(C)(=O)=O)CC1 | n | n | n | n | n
Cc1ccc(SCC(=O)OCC(=O)N(CCC#N)c2ccccc2)cc1 | n | n | n | n | 33
CC1CCN(CCCCOc2cccc(C(C)C)c2)CC1 | n | n | n | n | 58
CN(C)c1ccc(NC(=O)C2(c3cccs3)CCOCC2)cc1 | x | x | x | n | x
O=C(NCCc1ccccc1Cl)c1cc2ccccn2n1 | x | n | x | n | x
CC1(NC(=O)c2ccccc2)CCN(CCc2cccs2)C1=O (stereo unspecified) | n | x | n | n | x
O=C(CSc1nnc(-c2ccccc2)c(-c2ccccc2)n1)NCc1ccco1 | n | n | n | n | 40
CC1(C(=O)NS(=O)(=O)c2cccc(Cl)c2)CCN1C(=O)c1cccc2ccccc12 (stereo unspecified) | n | x | n | x | x
CCn1c(C(=O)Nc2ccccc2C(=O)OC)cc2sc(Cl)cc21 | x | n | x | n | x
COc1ccc(C(CNC(=O)c2oc3ccc(Br)cc3c2C)N2CCCCC2)cc1 (stereo unspecified) | n | n | n | n | n
CSc1ccc(S(=O)(=O)N2CCC(C(=O)NCC3CCCO3)CC2)cc1 (stereo unspecified) | n | n | n | 32.6 | n
CCOc1cc2[nH]c(=S)n(Cc3ccc(C(=O)NCCN(CC)CC)cc3)c(=O)c2cc1OCC | n | n | n | n | 50
SMILES | D2 PAM-1 | D2 ag-1 | D2 ag-2 | D2 PAM-2 | D2 antagonist
O=C(NCCN1C(=O)S/C(=C\c2ccccc2)C1=O)C1CCN(S(=O)(=O)c2cccs2)CC1 | n | n | n | n | 33.4
N#C/C(=C/c1ccc(N2CCOCC2)o1)C(=O)NC1CCCCC1 | n | n | n | n | n
O=C1c2ccccc2C(=O)N1Cc1ccco1 | n | n | n | n | n
CC(C(=O)N1CCN(Cc2ccccc2)CC1)n1ncn2cccc2c1=O (stereo unspecified) | n | n | n | n | 49
CCSc1nnc(NC(=O)c2cc(C)on2)s1 | n | n | n | x | 55.6
N#CC1(c2ccccc2)CCC(NCCc2ccccc2)CC1 (stereo unspecified) | n | n | n | n | 46
COc1ccc(NC(=O)c2ccc(OCC3CCCO3)cc2)cc1Cl (stereo unspecified) | n | n | n | n | 47
CCCOc1ccc(/C=C/C(=O)Nc2sc(C)c(C)c2C(=O)OCC)cc1OC | x | n | x | n | x
Cc1ccc(S(=O)(=O)Nc2ccc(O)c3cccnc23)cc1 | u | n | n | 31 | n
